TDP1 cell noCPT – qHTS for Inhibitors of human tyrosyl-DNA phosphodiesterase 1 (TDP1): qHTS in cells in absence of CPT; DT40 Tdp1-/- hTDP1 cells, no CPT, ATP luminescence, 48 h; Potency, µM (series often up to 46.2 µM), most hits filed as inhibitors; 420,000 tested, 15% active; AID 686978, 2013; further: nearly all actives have a fitted effect of over 55% in size
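Camptothecin absent (DMSO only). Human TDP1-complemented DT40 knockout cells, 400 cells/well, 37 °C for minimum 48 hr; ATP measured via CellTiter-Glo, 30 min dark incubation, luminescence.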
HT1080NT lethal – kills 2HG-producing HT-1080-NT fibrosarcoma cells. HT-1080-NT fibrosarcoma viability, CellTiter-Glo ATP luminescence, 48 h. Potency, µM (highest dose often 46.1 µM), usual class: cytotoxic. 360,000 tested, 1.6% active;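 further: NT is the 2HG producing partner of a matched IDH1 knockdown line; nearly all actives have a fitted effect of over 55% in size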
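HT-1080-NT; 750 cells/well; 5% FBS RPMI; 48 h compound, 37 degrees C; CellTiter-Glo luminescence; curve fitting and curve-class assignment.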
IL1B secr inh – inhibitors of inflammasome signaling (IL-1 beta secretion). THP-1 LPS/ATP IL-1B secretion, AlphaLISA, 16 h; stronger effect = lower value. activity change, % at 57.5 µM. 360,000 tested, 4.7% active; in the data active means activity change below about -50%; inconclusive means mostly about -30% to -49%
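THP-1 cells pretreated 1 hr with compounds (up to 57.5 uM final), then stimulated with LPS (250 ng/mL final) plus ATP (1.25 mM final); secreted IL-1B measured by AlphaLISA after 16 hr, decreased signal indicating inhibition.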
HT1080 IDH1KD tx – HT-1080 IDH1 knockdown cell toxicity (counter line) | HT-1080 IDH1 knockdown viability, ATP luminescence, 48 h | Potency, µM (highest dose often 46.1 µM), usual class: cytotoxic | 360,000 tested, 2% active | AID 686971
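IDH1KD HT-1080 cells, 750/well, RPMI + 5% FBS; compound pinned after 2 h settling; 48 h, 37 °C; CellTiter-Glo luminescence; % activity normalised to DMSO and no-cell wells; curves fitted, classed by r2 and efficacy.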
TDP1 cell CPT – growth inhibition of DT40 Tdp1-/-;hTDP1 cells with camptothecin (screen for TDP1 inhibitors). Potency, µM (highest dose often 46.2 µM), hits mostly inhibitors. chicken DT40 Tdp1-/-;hTDP1 cells + 20 nM CPT, ATP luminescence, 48 h. 420,000 tested, 12% active; further: nearly all actives have a fitted effect of over 55% in size
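Chicken DT40 Tdp1-/- cells complemented with human TDP1, 400 cells/well, exposed to compounds plus 20 nM camptothecin for at least 48 h at 37 C; viability read as ATP content by CellTiter-Glo luminescence.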
Numbers stand for hits; . = inactive; ? = inconclusive; / = no result shown. This is a sample that favours compounds with a hit; in the whole collection about 19% have one here. Unless noted, the call rests on the fitted dose curve; in most records, active means well fitted curve in the direction sought with a large enough effect; inconclusive means small, poorly fitted or top-dose-only effect, or another doubt; inactive means no such curve, though single readings can be large; an effect the other way counts as inactive or inconclusive.

SMILES | TDP1 cell noCPT | HT1080NT lethal | IL1B secr inh | HT1080 IDH1KD tx | TDP1 cell CPT
O=C(COC(=O)c1cc(S(=O)(=O)N2CCCCC2)ccc1N1CCOCC1)c1ccc(Cl)cc1 | ? | . | . | . | ?
C[C@H]1CN(S(=O)C(C)(C)C)[C@@H](CCO)/C1=C\c1ccccc1 (stereo partly specified) | ? | . | . | . | .
CN1CCC(=O)N([C@H](CSc2ccc(Br)cc2)Cc2ccccc2)CC1 | ? | . | ? | . | 20.6µM
CC1(C(=O)Nc2cccc3cccnc23)CCN1C(=O)CC1CC1 (stereo unspecified) | . | . | . | . | .
Cc1cc(-n2c(C)cc(C(=O)COc3ccc4ccc(=O)oc4c3)c2C)no1 | ? | . | . | . | ?
O=C(N/N=C/c1cc(Br)c(O)c(Br)c1O)c1ccc2c(c1)OCCO2 | 8.2µM | ? | . | ? | 11.6µM
CCCC#Cc1ccc2c(c1)O[C@H](CN(C)C(=O)CC1CC1)[C@H](C)CN([C@@H](C)CO)S2(=O)=O | 18µM | . | . | . | ?
COc1ccccc1-c1noc(CCCC(=O)N2CCOCC2)n1 | . | . | . | . | .
O=C1CCCC2=C1C(c1ccc(O)c(O)c1)Nc1ccc3ncccc3c12 (stereo unspecified) | . | . | . | . | .
CC(C)(C)c1csc(NC(=O)c2c(F)c(F)c(F)c(F)c2F)n1 | ? | . | -55 | . | ?
Fc1ccccc1Oc1nc(-c2ccncc2)nc2ccccc12 | 16µM | . | . | . | ?
CC(C)Cc1nn2c(=O)cc(COC(=O)c3cccc(NC(=O)CCc4ccccc4)c3)nc2s1 | . | / | / | / | .
Cc1ccc2oc(C(=O)Nc3ccc(S(=O)(=O)N4CCCC(C)C4)cc3)cc(=O)c2c1 (stereo unspecified) | 8.2µM | / | / | / | 16.4µM
COc1cc(CNc2nc(C)c([N+](=O)[O-])c(C)c2C#N)cc(OC)c1OC | 18.4µM | . | . | . | 20.6µM
Cc1cccc(Cn2c(CNS(=O)(=O)c3ccc4c(c3)CCCC4)nc3cccnc32)c1 | 16µM | / | / | / | ?
Cc1ccc(Cl)c2c1NC(=O)C2(O)CC(=O)c1ccc(Br)cc1 (stereo unspecified) | . | . | . | . | .
CCN1CCN(S(=O)(=O)c2ccc(Cl)c(C(=O)N(CCc3ccccc3)Cc3ccccc3)c2)CC1 | 23.1µM | ? | . | ? | 23.1µM
CC(=O)Nc1ccc(-c2ccnc3c2CC(C(=O)Nc2ccc(C(C)C)cc2)O3)cc1 (stereo unspecified) | ? | ? | . | . | ?
CCOC(=O)Cc1ccc(NC(=O)Nc2nnc(N3CCCCC3C)s2)cc1 (stereo unspecified) | 12µM | / | / | / | 12µM
O=C(NCc1ccccc1)NC(O)C(Cl)(Cl)Cl (stereo unspecified) | . | . | . | . | .
O=S1(=O)CC=C(CSC(=S)NC2CCS(=O)(=O)C2)C1 (stereo unspecified) | ? | . | -97 | . | 10µM
Cc1ccc(-c2nc(SC(C)C(=O)NC3CC3)n[nH]2)cc1 (stereo unspecified) | . | . | . | . | .
Clc1ccc(CN2CCc3c([nH]c4ccccc34)C2)cc1Cl | 14.6µM | ? | -69.5 | ? | ?
COC(=O)C(NC(=O)c1c(C)nn(C)c1Cl)c1ccccc1 (stereo unspecified) | . | . | . | . | .
COc1cccc(NC(=O)Cn2cc(S(=O)(=O)Cc3ccccc3F)c3ccccc32)c1 | 18µM | / | / | / | 16µM
CCCCNC(=O)C1CCN(Cc2nc(-c3ccc(OC)c(OC)c3)oc2C)CC1 | . | / | / | / | .
COc1ccc(OC)c(NC(=O)C2(C)CCN2C(=O)Cc2ccc(Cl)cc2Cl)c1 (stereo unspecified) | 18.4µM | . | . | . | 20.6µM

Bioassay records (PubChem BioAssay)
